# Whole data set: some 2,900 compounds, median “NF-kB SEAP reporter activity, fold change vs agonist alone” near 0.99, cut for the highest 2% near 2.6. The sample as a whole holds a higher share of the highest values than the screen did.
# How the values were obtained:
# RAW-Dual [1] = experiment: NF-kB SEAP reporter activity, fold change vs agonist alone; higher = enhanced NF-kB activity; details: library stock concentration (final ~1000-fold dilution): 10 mM
# In short: (§1)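 Cytotoxic wells were those whose IncuCyte confluency was below 70% of agonist controls in both mask sets. The cells were RAW-Dual macrophages at 50,000 cells/well in DMEM on 384-well plates, dosed with 50 nL of library stock by pin tool, stimulated with a PRR agonist 1 h later, and kept at 37 °C, 5% CO2 for 20 hours. IRF and NF-κB reporter activity, as fold change over agonist-alone wells, came from supernatant read by QuantiLuc luminescence and QuantiBlue absorbance, respectively.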
# RAW-Dual [2] = experiment: NF-kB SEAP reporter activity, fold change vs agonist alone; cytotoxicity flag (confluency mask): cytotoxic (confluency <70% of control); library stock concentration (final ~1000-fold dilution): 10 mM; higher = enhanced NF-kB activity
# In short: as §1
# RAW-Dual [3] = experiment: NF-kB SEAP reporter activity, fold change vs agonist alone; cytotoxicity flag (confluency mask): not cytotoxic; library stock concentration (final ~1000-fold dilution): 10 mM; higher = enhanced NF-kB activity
# In short: as §1
# [4] = cytotoxicity flag (confluency mask): cytotoxic (confluency <70% of control), agonist: Imiquimod (TLR7) […]
# [5] = cytotoxicity flag (confluency mask): cytotoxic (confluency <70% of control), agonist: MPLA (TLR4) […]
# [6] = agonist: ODN 1826 (TLR9) 0.5 ug/mL
# [7] = agonist: Pam2CSK4 (TLR2/6) 0.1 ug/mL
# [8] = agonist: Pam3CSK4 (TLR2/1) 0.1 ug/mL
# [9] = cytotoxicity flag (confluency mask): not cytotoxic, agonist: Imiquimod (TLR7) […]
# [10] = cytotoxicity flag (confluency mask): not cytotoxic, agonist: MPLA (TLR4) […]
Compound,NF-kB SEAP reporter activity (RAW-Dual [1]; [4]),NF-kB SEAP reporter activity (RAW-Dual [1]; [5]),NF-kB SEAP reporter activity (RAW-Dual [2]; agonist: LPS (TLR4) 0.1 ug/mL),NF-kB SEAP reporter activity (RAW-Dual [2]; [6]),NF-kB SEAP reporter activity (RAW-Dual [2]; [7]),NF-kB SEAP reporter activity (RAW-Dual [2]; [8]),NF-kB SEAP reporter activity (RAW-Dual [1]; [9]),NF-kB SEAP reporter activity (RAW-Dual [1]; [10]),NF-kB SEAP reporter activity (RAW-Dual [3]; agonist: LPS (TLR4) 0.1 ug/mL),NF-kB SEAP reporter activity (RAW-Dual [3]; [6]),NF-kB SEAP reporter activity (RAW-Dual [3]; [7]),NF-kB SEAP reporter activity (RAW-Dual [3]; [8])
Cc1c(C(C)C2NCC(C)CC2O)ccc2c1CC1C2CC=C2CC(O)CCC21C (configuration not stated),–,–,–,–,–,–,0.945,1.15,1.1,1.02,0.866,1.03
O=C(CBr)N1CC([N+](=O)[O-])([N+](=O)[O-])C1,0.542,0.295,0.335,0.252,0.0912,0.189,–,–,–,–,–,–
Cc1sc2c(c1C)C(c1ccc(Cl)cc1)=NC(CC(=O)OC(C)(C)C)c1nnc(C)n1-2 (configuration not stated),2.49,2.26,2.05,1.9,0.784,1.19,–,–,–,–,–,–
O.O=C1C=CCC2C3CCCN4CCCC(CN12)C34 (configuration not stated),–,–,–,–,–,–,0.531,0.792,1.41,0.558,0.957,1.11
COc1ccc(CC2NCC(O)C2OC(C)=O)cc1 (configuration not stated),0.133,0.231,0.216,0.171,0.0635,0.145,–,–,–,–,–,–
CC1=CC2Cc3[nH]c(=O)ccc3C3(C1)NCCCC23 (configuration not stated),–,–,–,–,–,–,0.933,1.03,1.12,0.952,1.11,1.22
Cc1sc2c(c1C)C(c1ccc(Cl)cc1)=NC(CC(=O)Nc1ccc(O)cc1)c1nnc(C)n1-2 (configuration not stated),–,–,–,–,–,–,1.49,2.56,3.19,2.24,0.856,1.74

# From the supplement of paper PMC10037445
